# Data: PubChem BioAssay (EPA / NIEHS)
# Results filed as inconclusive are left out. Calls of active or inactive are those of the source. How the source made its calls, unless noted: active means hit-call score of the fitted dose curve at least 0.9, where 1 is the maximum; inactive means score below 0.9.
# Key:
# [1] = target: human Phosphoinositide 3-kinase alpha (PI3Ka), PIK3CA (gene 5290) (UniProt P42336); assay: NVS_ENZ_hPI3Ka: NovaScreen (NVS) Enzymatic Assay for human Phosphoinositide 3-kinase alpha (PI3Ka) (AID 2283196; active means hit-call score of the fitted dose curve at least 0.9, where 1 is the maximum)
# Sequence of human Phosphoinositide 3-kinase alpha (PI3Ka), PIK3CA (gene 5290) (P42336 whole entry, looked up): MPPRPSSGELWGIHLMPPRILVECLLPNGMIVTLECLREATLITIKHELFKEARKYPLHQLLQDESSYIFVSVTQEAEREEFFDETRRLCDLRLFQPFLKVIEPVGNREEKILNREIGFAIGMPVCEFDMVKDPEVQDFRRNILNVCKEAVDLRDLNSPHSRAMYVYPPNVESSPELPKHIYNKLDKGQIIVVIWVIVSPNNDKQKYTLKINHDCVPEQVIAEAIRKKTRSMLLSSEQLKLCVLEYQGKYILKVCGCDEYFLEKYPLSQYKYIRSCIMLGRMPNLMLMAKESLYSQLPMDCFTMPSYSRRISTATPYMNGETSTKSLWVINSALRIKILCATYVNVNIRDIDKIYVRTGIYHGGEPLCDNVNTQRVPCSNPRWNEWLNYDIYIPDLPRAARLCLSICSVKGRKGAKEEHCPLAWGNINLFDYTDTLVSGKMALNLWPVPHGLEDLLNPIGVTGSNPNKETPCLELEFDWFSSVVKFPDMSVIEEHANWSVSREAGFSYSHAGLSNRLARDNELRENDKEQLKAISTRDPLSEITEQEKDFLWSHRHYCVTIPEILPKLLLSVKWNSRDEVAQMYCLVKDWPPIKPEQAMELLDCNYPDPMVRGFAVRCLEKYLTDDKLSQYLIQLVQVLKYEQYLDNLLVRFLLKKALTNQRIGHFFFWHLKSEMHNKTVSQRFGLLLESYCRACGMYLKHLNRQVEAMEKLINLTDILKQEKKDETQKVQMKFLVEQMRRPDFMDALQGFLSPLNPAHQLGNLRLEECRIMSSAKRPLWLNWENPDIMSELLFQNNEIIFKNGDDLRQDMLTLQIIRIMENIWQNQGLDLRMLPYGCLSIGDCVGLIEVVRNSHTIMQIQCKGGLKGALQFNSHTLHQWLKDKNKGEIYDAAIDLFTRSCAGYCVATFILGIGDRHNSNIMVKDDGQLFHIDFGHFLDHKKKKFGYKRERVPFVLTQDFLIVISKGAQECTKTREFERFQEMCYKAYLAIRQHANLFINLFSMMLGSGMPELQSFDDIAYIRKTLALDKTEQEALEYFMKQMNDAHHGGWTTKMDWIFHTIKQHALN
# Method in brief: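 Recombinant human PI3Kα with fluorescent substrate, 1 h, product separated by electrophoretic mobility shift; 25 uM duplicate screen, hits (e.g., 30% inhibition) retested singly up to 50 uM; loss of signal vs DMSO.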
# [2] = CCTE_Deisenroth_AIME_384WELL_CTox_Active: Cytotoxicity Assessment (CTOX) in CCTE's 384-well Estrogen Receptor Transactivation Assay with AIME metabolic competence (metabolism positive), Deisenroth Lab (AID 2284037; active means hit-call score of the fitted dose curve at least 0.9, where 1 is the maximum;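 further: chemicals first conditioned 2 h by alginate-bound induced rat liver S9 before cells; activity means signal loss indicating cell death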)
# Method in brief: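 Chemicals pre-incubated 2 hours with alginate-immobilised phenobarbital/beta-naphthoflavone-induced male Sprague Dawley rat liver S9, then conditioned medium applied 24 hour to VM7Luc4E2 cells. Viability by fluorogenic protease substrate; 10-point series 0.002 - 200 uM.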
# [3] = target: Nuclear receptor subfamily 1 group I member 2 (Homo sapiens) (UniProt O75469); assay: NVS_NR_hPXR: NovaScreen (NVS) Nuclear Receptor Binding Assay for human Pregnane X Receptor (PXR) (AID 2283365; active means hit-call score of the fitted dose curve at least 0.9, where 1 is the maximum;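 further: a drop in FRET signal versus DMSO baseline means the compound binds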)
# Sequence of Nuclear receptor subfamily 1 group I member 2 (Homo sapiens) (O75469 whole entry, looked up): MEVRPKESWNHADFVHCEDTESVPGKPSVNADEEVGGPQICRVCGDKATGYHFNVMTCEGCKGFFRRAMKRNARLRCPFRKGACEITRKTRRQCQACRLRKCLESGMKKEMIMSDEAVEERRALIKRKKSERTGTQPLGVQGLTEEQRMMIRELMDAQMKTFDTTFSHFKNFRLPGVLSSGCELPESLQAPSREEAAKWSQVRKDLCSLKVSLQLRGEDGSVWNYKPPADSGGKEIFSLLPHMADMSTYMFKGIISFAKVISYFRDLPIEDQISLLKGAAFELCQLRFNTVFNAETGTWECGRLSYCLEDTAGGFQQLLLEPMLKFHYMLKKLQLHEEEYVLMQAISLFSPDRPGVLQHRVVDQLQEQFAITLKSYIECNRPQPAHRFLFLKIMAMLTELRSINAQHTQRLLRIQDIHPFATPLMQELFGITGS
# Method in brief: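 Read-out: TR-FRET, human PXR, 2 h post-dosing, cell-free. Loss of signal vs DMSO taken as binding activity; 25 uM primary, concentration series secondary.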
# [4] = test system: Sodium/Iodide Symporter (NIS), SLC5A5 (gene 6528); assay: CPHEA_Stoker_NIS_Inhibition_RAIU: CPHEA's Radioactive Iodide Uptake (RAIU) Assay for Sodium/Iodide Symporter (NIS) Inhibition, Stoker and Laws Labs (AID 2283841; active means hit-call score of the fitted dose curve at least 0.9, where 1 is the maximum)
# Method in brief: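 hNIS-HEK293T-EPA cells incubated 2 h at room temperature with compound (0.001–100 uM, 0.5% DMSO) and 329 pM final 125I in HBSS/10 mM HEPES, pH 7.4. Intracellular 125I counted; normalised to DMSO maximal uptake, triplicate, three biological replicates.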
# [5] = CPHEA_Stoker_NIS_Cytotoxicity: Cytotoxicity Assessment for CPHEA's Radioactive Iodide Uptake (RAIU) Assay for Sodium/Iodide Symporter (NIS) Inhibition, Stoker and Laws Labs (AID 2283897; active means hit-call score of the fitted dose curve at least 0.9, where 1 is the maximum)
# Method in brief: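 hNIS-HEK293T-EPA cells, human NIS expressed in HEK293T, treated 2 h with chemicals (0.001–100 uM, 0.5% final DMSO). ATP content read by CellTiter-Glo luminescence; loss of signal analysed relative to DMSO.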
# [6] = target: Estrogen receptor (Homo sapiens) (UniProt P03372); assay: OT_ER_ERaERa_1440: Odyssey Thera (OT) 24-hour HEK293T Protein-Complementation Assay for Estrogen Receptor-alpha/-alpha Homodimer (AID 2283349; active means hit-call score of the fitted dose curve at least 0.9, where 1 is the maximum;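 further: hits raise fluorescence above DMSO for agonists and antagonists alike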)
# Sequence of Estrogen receptor (Homo sapiens) (P03372 whole entry, looked up, the tested form may be a part): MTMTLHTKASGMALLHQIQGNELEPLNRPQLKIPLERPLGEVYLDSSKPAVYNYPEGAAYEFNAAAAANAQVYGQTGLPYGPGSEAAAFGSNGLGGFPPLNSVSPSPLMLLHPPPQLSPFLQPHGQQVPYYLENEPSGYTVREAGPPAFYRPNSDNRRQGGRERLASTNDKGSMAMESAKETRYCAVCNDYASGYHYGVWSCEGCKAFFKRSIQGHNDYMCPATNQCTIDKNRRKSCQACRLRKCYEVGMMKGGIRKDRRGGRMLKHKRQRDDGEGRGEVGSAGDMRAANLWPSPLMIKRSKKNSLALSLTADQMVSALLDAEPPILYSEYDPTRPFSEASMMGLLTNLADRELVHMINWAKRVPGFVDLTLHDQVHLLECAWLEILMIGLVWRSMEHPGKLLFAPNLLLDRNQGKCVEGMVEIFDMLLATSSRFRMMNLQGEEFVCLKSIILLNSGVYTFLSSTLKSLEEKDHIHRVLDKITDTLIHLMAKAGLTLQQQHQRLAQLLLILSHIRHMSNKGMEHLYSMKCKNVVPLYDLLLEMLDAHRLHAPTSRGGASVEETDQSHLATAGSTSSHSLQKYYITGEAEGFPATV
# Method in brief: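 HEK293T cells stably expressing the human ER alpha ligand-binding domain (aa 310-547) as a homodimer PCA were dosed for 24 hours. Fluorescence intensity was read by laser scanning cytometry, and gain of signal was fitted relative to DMSO vehicle.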
# [7] = target: Estrogen receptor (Homo sapiens) (UniProt P03372); assay: OT_ER_ERaERa_0480: Odyssey Thera (OT) 8-hour HEK293T Protein-Complementation Assay for Estrogen Receptor-alpha/-alpha Homodimer (AID 2283351; active means hit-call score of the fitted dose curve at least 0.9, where 1 is the maximum;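 further: rise in fluorescence from reassembled reporter fragments on ERα LBD homodimer in nucleus or whole cell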)
# Method in brief: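 Binding reporter in which dimerisation of ERα LBD (aa 310-547) fusions reconstitutes a fluorescent reporter in HEK293T cells. Compounds incubated 8 h; mean fluorescence intensity increase versus DMSO scored.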
# [8] = target: Estrogen receptor (Homo sapiens) (UniProt P03372); assay: OT_ERa_GFPERaERE_0480: Odyssey Thera (OT) 8-hour HeLa Transcription Induction Assay for Estrogen Receptor (AID 2283381)
# Method in brief: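 Cells (HeLa) receive compound; after 8 h, reporter fluorescence is imaged and quantified by high-content analysis. Gain-of-signal relative to DMSO gives the endpoint.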
# [9] = target: Estrogen receptor (Homo sapiens) (UniProt P03372); assay: OT_ERa_GFPERaERE_0120: Odyssey Thera (OT) 2-hour HeLa Transcription Induction Assay for Estrogen Receptor (AID 2283382; active means hit-call score of the fitted dose curve at least 0.9, where 1 is the maximum)
# Method in brief: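 Measures ESR1 pathway reporter gain-of-signal in HeLa cells after a 2-hour treatment, detected as fluorescent protein induction by microscopy, DMSO as baseline.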
# [10] = CCTE_Shafer_MEA_acute_spike_number: CCTE's Neural Acute Assay for Total Number of Spikes, Shafer Lab (AID 2284008);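 on AC50: curve fitted for decrease in spike count so AC50 reflects inhibitors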
# Method in brief: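 Using an adaptive detector set to 8x rms noise, spikes were counted in 40-min windows before and after compound addition (0.03-40 uM) to rat cortical networks at 37 C; the well-level change from baseline was analysed relative to DMSO.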
# [11] = CCTE_Shafer_MEA_acute_firing_rate_mean: CCTE's Neural Acute Assay for Mean Firing Rate, Shafer Lab (AID 2284009);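 further: analyzed for loss of signal so actives lower firing rate relative to DMSO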
# Method in brief: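 Rat primary cortical neurons on 48-well MEA plates, dosed at 0.03-40 uM on DIV 13 or 15; 40 min spontaneous activity recorded at 37 C before and after compound. Spike rate per electrode averaged per well, expressed as percent change from baseline.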
# [12] = CCTE_Shafer_MEA_acute_burst_number: CCTE's Neural Acute Assay for Single-Electrode Bursts, Shafer Lab (AID 2284013)
# Method in brief: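 Primary rat cortical neurons on 16-electrode MEA wells, treated on DIV 13 or 15 with compound at 0.03-40 uM. Single-electrode burst count from 40-min recordings at 37 C before and after exposure; percent change from baseline per well, DMSO negative control.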
# [13] = CCTE_Shafer_MEA_acute_burst_duration_mean: CCTE's Neural Acute Assay for Mean Burst Duration, Shafer Lab (AID 2284014);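 further: hits are decreases in mean burst duration relative to DMSO controls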
# Method in brief: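 Rat primary cortical neurons on 48-well MEA, treated at DIV 13 or 15 with 0.03-40 uM in at least 3 wells. Value is percent change in mean burst duration, comparing 40 min recordings at 37 C before and during exposure.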
# [14] = CCTE_Shafer_MEA_acute_per_burst_spike_number_mean: CCTE's Neural Acute Assay for Average Number of Spikes Per Burst, Shafer Lab (AID 2284015);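 further: hits are decreases in mean spikes per burst versus baseline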
# Method in brief: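 Rat primary cortical neurons on 48-well MEAs (DIV 13 or 15) were treated with 0.03-40 uM compound at 37 C. Mean spikes per burst over 40 min were recorded before and after exposure and expressed as percent change from baseline, relative to DMSO.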
# [15] = CCTE_Shafer_MEA_acute_interburst_interval_mean: CCTE's Neural Acute Assay for Mean Interburst Interval, Shafer Lab (AID 2284016);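 further: percent change of mean interburst interval versus each well's own pre-dose baseline; curves fitted for decrease in interburst interval relative to DMSO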
# Method in brief: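 Rat primary cortical neurons on 48-well MEAs at DIV 13 or 15 were exposed acutely to 0.03-40 uM. Spikes detected at 8x rms noise, 37 C. Mean interburst interval from 40 min recordings expressed as percent change from 40 min pre-treatment baseline.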
# [16] = CCTE_Shafer_MEA_acute_burst_percentage_mean: CCTE's Neural Acute Assay for Percentage of Spikes in a Burst, Shafer Lab (AID 2284017);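 on AC50: curve fitted for loss of signal so potency reflects decreased burst percentage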
# Method in brief: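 Primary rat cortical neurons on 48-well MEA plates, treated on DIV 13 or 15 at 0.03-40 uM. Spikes detected at 8x rms noise at 37C; percent change from 40-min baseline to 40-min post-dose recording, fitted versus DMSO.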
# [17] = CCTE_Shafer_MEA_acute_burst_percentage_std: CCTE's Neural Acute Assay for Standard Deviation of Burst Percentage, Shafer Lab (AID 2284018);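 further: fitted in the negative direction so actives lower burst percentage SD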
# Method in brief: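 Rat primary cortical neurons on 48-well MEAs, DIV 13 or 15, 37 C. 40-min baseline then 40-min recording with compound (0.03-40 uM); well-level SD of per-electrode burst spike percentage, expressed as percent change from baseline.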
# [18] = CCTE_Shafer_MEA_acute_per_network_burst_spike_number_mean: CCTE's Neural Acute Assay for Average Number of Spikes in a Network Burst, Shafer Lab (AID 2284019);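 on AC50: curve fitted for loss of signal so actives reduce spikes per network burst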
# Method in brief: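 Rat primary cortical neurons on 48-well MEA at DIV 13 or 15, 37 C; compounds 0.03-40 uM, at least three wells each. 40-min baseline then 40-min exposure recording; percent change in mean spikes per network burst.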
# [19] = CCTE_Shafer_MEA_acute_per_network_burst_spike_number_std: CCTE's Neural Acute Assay for Standard Deviation of Number of Spikes in a Network Burst, Shafer Lab (AID 2284020);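 further: fitted for decrease in spike-number SD versus DMSO so actives lower it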
# Method in brief: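 Rat primary cortical neurons on 48-well MEA (16 electrodes/well), treated DIV 13 or 15 at 0.03-40 uM, ≥3 wells per compound. 40 min recordings at 37 C before and after dosing; value is percent change in network-burst spike-number SD, negative direction vs DMSO.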
# [20] = target: Peroxisome proliferator-activated receptor gamma (Homo sapiens) (UniProt P37231); assay: NVS_NR_hPPARg: NovaScreen (NVS) Nuclear Receptor Binding Assay for human Peroxisome Proliferator-activated Receptor gamma (PPARg) (AID 2283370; active means hit-call score of the fitted dose curve at least 0.9, where 1 is the maximum)
# Sequence of Peroxisome proliferator-activated receptor gamma (Homo sapiens) (P37231 whole entry, looked up): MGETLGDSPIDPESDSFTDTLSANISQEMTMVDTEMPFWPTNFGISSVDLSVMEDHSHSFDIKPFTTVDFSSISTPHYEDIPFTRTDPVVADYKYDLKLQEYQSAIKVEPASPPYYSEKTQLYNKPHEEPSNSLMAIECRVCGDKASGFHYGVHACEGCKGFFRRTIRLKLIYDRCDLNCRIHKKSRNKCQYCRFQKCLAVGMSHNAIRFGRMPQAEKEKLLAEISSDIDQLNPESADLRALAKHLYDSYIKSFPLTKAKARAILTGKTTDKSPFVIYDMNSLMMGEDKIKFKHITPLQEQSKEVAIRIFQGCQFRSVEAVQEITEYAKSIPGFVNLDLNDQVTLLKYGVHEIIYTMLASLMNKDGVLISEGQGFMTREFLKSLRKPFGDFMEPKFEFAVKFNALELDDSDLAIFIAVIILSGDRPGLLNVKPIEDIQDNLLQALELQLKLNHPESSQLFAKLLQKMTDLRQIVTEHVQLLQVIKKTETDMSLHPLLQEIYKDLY
# Method in brief: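 Extracted receptor protein, cell-free; compound incubated 2 h then fluorescence polarization read. Baseline: DMSO. Actives from 25 uM duplicate screen re-run across concentrations.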
compound,measurement,setting,value
CCCOCCC,outcome,[1],inactive
CCCCOC(=O)COc1ccc(Cl)cc1Cl,outcome,[2],inactive
CC(=O)CCc1ccccc1,outcome,[1],inactive
COC(=O)[C@]1(C)CCC[C@@]2(C)[C@H]1CC=C1C=C(C(C)C)CC[C@@H]12,outcome,[3],inactive
same,outcome,[4],inactive
same,outcome,[5],inactive
CCCCCCC1CCC(=O)O1 (stereo unspecified),outcome,[6],inactive
same,outcome,[7],inactive
same,outcome,[8],inactive
same,outcome,[9],inactive
NC(N)=Nc1nc(CSCCC(N)=NS(N)(=O)=O)cs1,outcome,[10],inactive
same,outcome,[11],inactive
same,outcome,[12],inactive
same,outcome,[13],inactive
same,outcome,[14],inactive
same,outcome,[15],inactive
same,outcome,[16],inactive
same,outcome,[17],inactive
same,outcome,[18],inactive
same,outcome,[19],inactive
Cc1cc2nc3c(=O)[nH]c(=O)nc-3n(C[C@H](O)[C@H](O)[C@H](O)CO)c2cc1C,AC50,[4],25.8 µM (active)
same,outcome,[5],inactive
C=C1CC[C@H]2C[C@@H]1C2(C)C,outcome,[6],inactive
same,outcome,[7],inactive
same,outcome,[3],inactive
same,outcome,[8],inactive
same,outcome,[9],inactive
CN(C)CCC(c1ccc(Cl)cc1)c1ccccn1 (stereo unspecified),outcome,[10],inactive
same,outcome,[11],inactive
same,outcome,[12],inactive
same,outcome,[13],inactive
same,AC50,[14],24.3 µM (active)
same,AC50,[15],23.9 µM (active)
same,AC50,[16],23.8 µM (active)
same,AC50,[17],27.1 µM (active)
same,AC50,[18],3.62 µM (active)
same,AC50,[19],19.5 µM (active)
Cc1cc(C)c(S(=O)(=O)O)cc1N=Nc1cc(S(=O)(=O)O)c2ccccc2c1O,outcome,[20],inactive
CCO[Si](CCCN)(OCC)OCC,outcome,[6],inactive
same,outcome,[7],inactive
same,outcome,[8],inactive
same,outcome,[9],inactive
Cc1cccnc1,outcome,[20],inactive
same,outcome,[4],inactive
same,outcome,[5],inactive
CCC(C)=NO,outcome,[2],inactive
CC[N+](CC)(CC(=O)Nc1c(C)cccc1C)Cc1ccccc1 (tested in a mixture with another compound),AC50,[10],256 nM (active)
same,AC50,[11],694 nM (active)
same,outcome,[12],inactive
same,outcome,[13],inactive
same,outcome,[14],inactive
same,outcome,[15],inactive
same,AC50,[16],2.13 µM (active)
same,outcome,[17],inactive
same,outcome,[18],inactive
same,outcome,[19],inactive
same,outcome,[2],inactive
CC(C)CC(=O)CC(C)C,outcome,[2],inactive
O=C(O)c1ccccc1C(=O)O,outcome,[6],inactive
same,outcome,[7],inactive
same,outcome,[8],inactive
same,outcome,[9],inactive
CCCCCCCCCCCCCCCCCC[N+](C)(C)C,AC50,[1],3.68 µM (active)
C1=CCC=C1,outcome,[2],inactive
CC[N+](CC)(CC(=O)Nc1c(C)cccc1C)Cc1ccccc1,outcome,[20],inactive
CCOC(=O)c1ccccc1,outcome,[6],inactive
same,outcome,[7],inactive
same,outcome,[3],inactive
same,outcome,[20],inactive
same,outcome,[8],inactive
same,outcome,[9],inactive
O=C(CC(C(=O)OC1CCCCC1)S(=O)(=O)O)OC1CCCCC1 (stereo unspecified),AC50,[3],8.32 µM (active)
same,outcome,[20],inactive
CN(C)Cc1cc(C(C)(C)C)c(O)c(C(C)(C)C)c1,AC50,[10],2980 nM (active)
same,AC50,[11],2980 nM (active)
same,outcome,[12],inactive
same,outcome,[13],inactive
same,outcome,[14],inactive
same,outcome,[15],inactive
same,AC50,[16],24.1 µM (active)
same,AC50,[17],15 µM (active)
same,AC50,[18],0.0516 µM (active)
same,AC50,[19],0.0258 µM (active)
Cc1ccccc1S(N)(=O)=O,outcome,[1],inactive
O=C(OCc1ccccc1)c1ccccc1,outcome,[3],inactive
same,outcome,[4],inactive
same,outcome,[5],inactive
CC1(C)S[C@@H]2[C@H](NC(=O)[C@H](N)c3ccccc3)C(=O)N2[C@H]1C(=O)O,AC50,[1],12.5 µM (active)
same,outcome,[10],inactive
same,outcome,[11],inactive
same,outcome,[12],inactive
same,outcome,[13],inactive
same,outcome,[14],inactive
same,AC50,[15],1.61 µM (active)
same,AC50,[16],0.0814 µM (active)
same,outcome,[17],inactive
same,outcome,[18],inactive
same,outcome,[19],inactive
CCCCCC[C@@H](O)C/C=C\CCCCCCCC(=O)O,AC50,[20],15.1 µM (active)
same,outcome,[4],inactive
same,outcome,[5],inactive
